Reference: publication PMC4336329 (PLoS ONE, 2015)
The campaign covered roughly 310,000 compounds. About 14,000 (4.5%) showed an effect of 50% or more. Effects have a minus sign here. What follows is part of a selection rich in strong results, with near analogues and random picks from the rest.

target: human ether-à-go-go-related gene (hERG) potassium channel (human, UniProt Q12809); test: primary screen, population patch clamp on CHO cells stably expressing hERG; higher = less effect of the substance
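Further: peak tail current of the secondary pulse compared with the same well before compound.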

Sequence of human ether-à-go-go-related gene (hERG) potassium channel (Q12809 whole entry, looked up): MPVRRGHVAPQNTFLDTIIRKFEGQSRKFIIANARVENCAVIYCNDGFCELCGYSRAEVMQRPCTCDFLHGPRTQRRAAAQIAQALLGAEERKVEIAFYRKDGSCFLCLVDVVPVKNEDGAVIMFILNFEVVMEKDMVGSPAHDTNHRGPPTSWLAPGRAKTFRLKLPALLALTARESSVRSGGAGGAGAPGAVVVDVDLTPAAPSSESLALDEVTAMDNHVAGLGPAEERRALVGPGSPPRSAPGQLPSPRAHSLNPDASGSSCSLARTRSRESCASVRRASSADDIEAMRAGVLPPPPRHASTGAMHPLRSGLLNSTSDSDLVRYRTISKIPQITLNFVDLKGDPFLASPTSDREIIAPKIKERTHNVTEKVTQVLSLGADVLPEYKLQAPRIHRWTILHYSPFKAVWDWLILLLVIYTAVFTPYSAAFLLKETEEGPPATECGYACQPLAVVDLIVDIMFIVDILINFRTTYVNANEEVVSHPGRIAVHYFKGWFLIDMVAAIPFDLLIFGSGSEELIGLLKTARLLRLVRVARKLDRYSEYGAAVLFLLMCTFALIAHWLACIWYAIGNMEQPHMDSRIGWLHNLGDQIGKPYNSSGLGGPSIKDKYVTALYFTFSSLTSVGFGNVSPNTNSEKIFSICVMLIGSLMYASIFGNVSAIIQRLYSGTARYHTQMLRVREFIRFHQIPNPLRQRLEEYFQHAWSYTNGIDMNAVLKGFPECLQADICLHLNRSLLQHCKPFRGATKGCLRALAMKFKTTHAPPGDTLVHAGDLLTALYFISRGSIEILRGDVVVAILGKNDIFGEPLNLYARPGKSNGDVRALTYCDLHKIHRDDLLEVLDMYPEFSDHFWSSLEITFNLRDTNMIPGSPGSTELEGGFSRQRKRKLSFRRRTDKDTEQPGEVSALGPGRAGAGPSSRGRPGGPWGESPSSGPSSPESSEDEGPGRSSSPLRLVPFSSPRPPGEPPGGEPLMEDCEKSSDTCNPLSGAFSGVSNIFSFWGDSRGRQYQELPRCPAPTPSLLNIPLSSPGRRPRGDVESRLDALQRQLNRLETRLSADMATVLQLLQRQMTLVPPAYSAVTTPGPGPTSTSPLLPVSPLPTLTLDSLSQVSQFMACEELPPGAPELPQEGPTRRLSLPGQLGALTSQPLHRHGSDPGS

SMILES	hERG current change (%, negative = inhibition) at 10uM [%]
Cc1cc(C)cc(OCC(=O)Nc2ccncc2)c1	-18.9
CN(C(=O)COC(=O)c1cc(S(=O)(=O)N2CCCCC2)ccc1N1CCOCC1)C1CCS(=O)(=O)C1 (stereo not drawn)	-6.63
CC1CC(C)CN(CCCNC(=O)CCC(=O)N2CC(C)Oc3ccccc32)C1 (stereo not drawn)	-32.2
O=C(Nc1ccc2c(c1)CCC2)c1cnc(Cl)c(Cl)c1	0.674
C=CCn1c(=O)c(C(=O)NCCN(CC)CC)c(O)c2ccccc21.Cl	-19.2
COc1cc(OC)c2cc[nH]c2c1	27.3
CCOC(=O)C1CCCN(c2nc3ccccc3nc2C(C#N)C(=O)OCC)C1 (stereo not drawn)	-14
O=c1cc(N2CCN(c3ccccc3F)CC2)[nH]c(=O)n1-c1ccc(Br)cc1	-16.7
Cc1ccc(-n2nc(C)c3c(C)c(CCC(=O)Nc4ccc(CN5CCCC5)cc4)c(C)nc32)cc1	-60.2
COc1cc(C(=O)Nc2ccc(S(=O)(=O)NC(C)C)cc2)cc(OC)c1OC	-2.49
COc1ccc(CCNC(=O)C(NS(=O)(=O)c2ccc3c(c2)CCN3C(C)=O)C(C)C)cc1OC (stereo not drawn)	25.1
CC(C)CCN1CCN(Cc2ccsc2)CC1CCO (stereo not drawn)	-6.33
CC(O)(CS(=O)(=O)Cc1ccccc1)C(=O)Nc1cccc(C(F)(F)F)c1 (stereo not drawn)	1.72
COc1ccc(CN(C)CC2CCCN(CCc3ccc(F)cc3)C2)cc1OC (stereo not drawn)	-64.8
C=CCNC(=S)N1CCN(CCN=CC2=C(O)CC(c3ccc(Cl)cc3)CC2=O)CC1 (stereo not drawn)	-66.4
CC(=O)Nc1c(O)n(C)c2ccccc12	13.6
COc1ccc(CC(=O)NNC(=O)c2ccncc2)cc1	29.1
O=C1CNC(=O)/C(=C\c2ccccc2)N1	11.8
CC1CCOC2(O1)C(=O)Nc1ccccc12 (stereo not drawn)	16.1
O=c1[nH][nH]c(C(F)(F)F)c1C=NCc1ccc(Cl)cc1	-1.88
Cl.O=C(O)c1ccc(CNCc2ccccc2F)cc1	5.98
CS(=O)(=O)Nc1cccc(C(=O)OCCCOc2ccc(F)cc2)c1	-54.5
CN1C(=O)/C(=C/c2cccc(Cl)c2)Sc2ccc(C(=O)N3CCCC3)cc21	-49.7
Cn1c(N2CCCC2)nc2c1c(=O)n(Cc1ccc(F)cc1)c(=O)n2C	0.592
C=CCn1c(COc2ccccc2)nnc1SCc1ccc(C#N)cc1	-68.2
CCOc1ccc(C(=O)N2CCCN(C(=O)c3ccc(OCC)cc3)CC2)cc1	-71.8
CC1(C)CC(=O)N(c2cccc(Cl)c2)C(=O)C1	10.4
